# Measurements taken from publication PMC8384837, “Expanding the binding specificity for RNA recognition by a PUF domain”.
# Residue numbers refer to the chain shown, from its start.
# Key:
# Experiment in all cases: yeast three-hybrid, YBZ-1, SC-Leu-His + 0.5 mM 3-AT, 4 days
# Settings in all cases: tags: N-Gal4 AD-HA kept; label: inside an RPR1-promoter hybrid RNA with tandem MS2 sites; ssRNA
# [1] = target: PUM1 PUF domain R3-FFG (Homo sapiens, UniProt Q14671 828-1176, C935F;R936F;Q939G)
# Outline: (§1)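 Pumilio-1 PUF domain libraries, randomized at the three base-contacting residues of each repeat, were co-expressed with matching RNA elements from a centromeric plasmid in strain YBZ-1, which carries a LexA–MS2 coat fusion and a HIS3 reporter. Transformants grew for four days on SC-Leu (input) or on SC-Leu-His + 0.5 mM 3-AT (selection), and the repeat regions were PCR-amplified and Illumina-sequenced. The interaction score is the log change in variant frequency from input to selection. That logarithm is base 2, with a pseudocount of 1 where a variant was absent.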
# [2] = target: PUM1 PUF domain R3-LWV (Homo sapiens, UniProt Q14671 828-1176, C935L;R936W;Q939V)
# Outline: as §1
# [3] = target: PUM1 PUF domain R3-RRL (Homo sapiens, UniProt Q14671 828-1176, C935R;Q939L)
# Outline: as §1
# [4] = target: T1, PUM1 PUF domain R6-MWR (Homo sapiens, UniProt Q14671 828-1176, N1043M;Y1044W;Q1047R)
# T1 sequence: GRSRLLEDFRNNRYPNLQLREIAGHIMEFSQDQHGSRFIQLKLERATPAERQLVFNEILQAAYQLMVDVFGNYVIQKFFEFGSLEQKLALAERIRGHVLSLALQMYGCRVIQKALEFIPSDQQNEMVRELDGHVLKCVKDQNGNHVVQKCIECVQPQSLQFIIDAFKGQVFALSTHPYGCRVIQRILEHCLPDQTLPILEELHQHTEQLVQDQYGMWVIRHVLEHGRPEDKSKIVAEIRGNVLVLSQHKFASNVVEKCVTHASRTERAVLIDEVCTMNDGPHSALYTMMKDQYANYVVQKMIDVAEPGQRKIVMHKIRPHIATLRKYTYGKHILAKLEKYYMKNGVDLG
# Outline: as §1
# [5] = target: T2, PUM1 PUF domain R6-TWQ (Homo sapiens, UniProt Q14671 828-1176, N1043T;Y1044W)
# T2 sequence: T1 sequence with M216T, R220Q
# Outline: as §1
# [6] = target: PUM1 PUF domain R5-KFC (Homo sapiens, UniProt Q14671 828-1176, C1007K;R1008F;Q1011C)
# Outline: as §1
# [7] = target: PUM1 PUF domain R5-RRE (Homo sapiens, UniProt Q14671 828-1176, C1007R;Q1011E)
# Outline: as §1
# [8] = target: PUM1 PUF domain R5-KFW (Homo sapiens, UniProt Q14671 828-1176, C1007K;R1008F;Q1011W)
# Outline: as §1
# [9] = target: PUM1 PUF domain R7-GPK (Homo sapiens, UniProt Q14671 828-1176, S1079G;N1080P;E1083K)
# Outline: as §1
# [10] = target: PUM1 PUF domain R3-DWE (Homo sapiens, UniProt Q14671 828-1176, C935D;R936W;Q939E)
# Outline: as §1
# Chain of PUM1 PUF domain R5-RRE (Q14671 828-1176 C1007R/Q1011E): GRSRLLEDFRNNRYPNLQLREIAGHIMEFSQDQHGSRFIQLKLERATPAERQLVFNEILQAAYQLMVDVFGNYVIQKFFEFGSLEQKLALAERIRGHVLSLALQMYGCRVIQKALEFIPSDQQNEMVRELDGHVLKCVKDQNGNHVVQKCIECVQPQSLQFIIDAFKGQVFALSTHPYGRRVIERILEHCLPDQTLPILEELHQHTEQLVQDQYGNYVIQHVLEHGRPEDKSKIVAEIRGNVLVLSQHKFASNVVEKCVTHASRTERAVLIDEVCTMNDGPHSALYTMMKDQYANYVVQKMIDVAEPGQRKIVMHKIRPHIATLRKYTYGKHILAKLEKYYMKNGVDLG
sequence,measurement,setting,value
GGCUAGAACUAGUGGAUCCCCCGGCGCCCGGCGGCUCGAGCCCGGGUAAGUGUAAGUAGUCUGCAUGCCGCCGGGCGCCAUGCCUGCAGGUCGACUCUAGAAAACAUG,binding signal,[1],7.59 log2 enrichment (interaction score)
same,binding signal,[2],4 log2 enrichment (interaction score)
GGCUAGAACUAGUGGAUCCCCCGGCGCCCGGCGGCUCGAGCCCGGGUAAGUGUAAUUAGUCUGCAUGCCGCCGGGCGCCAUGCCUGCAGGUCGACUCUAGAAAACAUG,binding signal,[3],3.07 log2 enrichment (interaction score)
same,binding signal,[1],3.8 log2 enrichment (interaction score)
same,binding signal,[2],3.36 log2 enrichment (interaction score)
GGCUAGAACUAGUGGAUCCCCCGGCGCCCGGCGGCUCGAGCCCGGGUAAGUGAAAAUAGUCUGCAUGCCGCCGGGCGCCAUGCCUGCAGGUCGACUCUAGAAAACAUG,binding signal,[4],3.34 log2 enrichment (interaction score)
same,binding signal,[5],2.43 log2 enrichment (interaction score)
GGCUAGAACUAGUGGAUCCCCCGGCGCCCGGCGGCUCGAGCCCGGGUAAGUGUUAAUAGUCUGCAUGCCGCCGGGCGCCAUGCCUGCAGGUCGACUCUAGAAAACAUG,binding signal,[6],5.65 log2 enrichment (interaction score)
same,binding signal,[7],5.72 log2 enrichment (interaction score)
GGCUAGAACUAGUGGAUCCCCCGGCGCCCGGCGGCUCGAGCCCGGGUAAGUGUGAAUAGUCUGCAUGCCGCCGGGCGCCAUGCCUGCAGGUCGACUCUAGAAAACAUG,binding signal,[7],2.27 log2 enrichment (interaction score)
GGCUAGAACUAGUGGAUCCCCCGGCGCCCGGCGGCUCGAGCCCGGGUAAGUGUCAAUAGUCUGCAUGCCGCCGGGCGCCAUGCCUGCAGGUCGACUCUAGAAAACAUG,binding signal,[6],3.89 log2 enrichment (interaction score)
same,binding signal,[7],4.96 log2 enrichment (interaction score)
same,binding signal,[8],4.73 log2 enrichment (interaction score)
GGCUAGAACUAGUGGAUCCCCCGGCGCCCGGCGGCUCGAGCCCGGGUAAGUUUAAAUAGUCUGCAUGCCGCCGGGCGCCAUGCCUGCAGGUCGACUCUAGAAAACAUG,binding signal,[9],3.11 log2 enrichment (interaction score)
GGCUAGAACUAGUGGAUCCCCCGGCGCCCGGCGGCUCGAGCCCGGGUAAGUGCAAAUAGUCUGCAUGCCGCCGGGCGCCAUGCCUGCAGGUCGACUCUAGAAAACAUG,binding signal,[4],2.97 log2 enrichment (interaction score)
GGCUAGAACUAGUGGAUCCCCCGGCGCCCGGCGGCUCGAGCCCGGGUAAGUGUAAAUAGUCUGCAUGCCGCCGGGCGCCAUGCCUGCAGGUCGACUCUAGAAAACAUG,binding signal,[6],5.41 log2 enrichment (interaction score)
same,binding signal,[4],7.74 log2 enrichment (interaction score)
same,binding signal,[10],2.3 log2 enrichment (interaction score)
same,binding signal,[7],1.27 log2 enrichment (interaction score)
same,binding signal,[8],3.83 log2 enrichment (interaction score)
same,binding signal,[1],3.38 log2 enrichment (interaction score)
same,binding signal,[2],3.07 log2 enrichment (interaction score)
